Measured values taken from ChEMBL document CHEMBL3433997, “St. Jude Leishmania screening dataset” (2016).

What was measured:
Assay type in all cases: functional
[1] = molecular target: Solute carrier family 2, facilitated glucose transporter member 1 (Homo sapiens) (UniProt P11166); test: ST_JUDE_LEISH: Cytotoxicity at 2uM final concentration against transgenic Leishmania Mexicana promastigotes LmGLUT1 that are glucose transport deficient and complemented with the human glucose transporter GLUT1. Activity is measured by DNA content using SYBR green in vitro
Sequence of Solute carrier family 2, facilitated glucose transporter member 1 (Homo sapiens) (P11166 whole entry): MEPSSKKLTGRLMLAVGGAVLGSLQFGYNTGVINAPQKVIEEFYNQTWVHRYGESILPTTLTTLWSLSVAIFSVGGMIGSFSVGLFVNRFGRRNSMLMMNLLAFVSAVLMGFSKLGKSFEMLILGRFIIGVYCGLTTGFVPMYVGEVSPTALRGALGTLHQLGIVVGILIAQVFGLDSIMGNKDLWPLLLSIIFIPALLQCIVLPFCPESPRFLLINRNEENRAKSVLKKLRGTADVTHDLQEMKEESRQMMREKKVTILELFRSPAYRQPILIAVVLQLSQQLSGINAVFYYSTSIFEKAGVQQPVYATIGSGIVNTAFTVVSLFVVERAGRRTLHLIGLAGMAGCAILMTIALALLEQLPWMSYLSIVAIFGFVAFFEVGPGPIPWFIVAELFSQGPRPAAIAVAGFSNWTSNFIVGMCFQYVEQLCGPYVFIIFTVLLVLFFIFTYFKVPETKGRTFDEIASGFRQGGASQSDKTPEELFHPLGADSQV

[2] = molecular target: Hexose transporter 1 (Plasmodium falciparum) (UniProt O97467); test: ST_JUDE_LEISH: Cytotoxicity at 2uM final concentration against transgenic Leishmania Mexicana promastigotes LmPfHT that are glucose transport deficient and complemented with the Plasmodium falciparum hexose transporter. Activity is measured by DNA content using SYBR green in vitro
[3] = molecular target: Glucose transporter (Leishmania mexicana) (UniProt O61059); test: ST_JUDE_LEISH: Cytotoxicity at 2uM final concentration against transgenic Leishmania Mexicana promastigotes LmGT2 that are glucose transport deficient and complemented with the L. Mexicana glucose transporter 2. Activity is measured by DNA content using SYBR green in vitro

| SMILES | inhibition [1] [%] | inhibition [2] [%] | inhibition [3] [%] |
| --- | --- | --- | --- |
| CC1(C)NC(N)=NC(=N)N1OCCSc1ccccc1 | 2.9 | 3.7 | 3.37 |
| CC(C)(C)OC(=O)n1cc(C2CCN(CCCC34CCCc5cccc(c53)NC4=O)CC2)c2ccncc21 (stereo not drawn) | -0.89 | -0.01 | 9.45 |
| CCCC(C)N(Cc1ccc(C(C)(C)C)cc1)C(=O)c1ccc(OC)cc1 (stereo not drawn) | 9.4 | 10.6 | 7.03 |
| O=C(NCc1cccc(F)c1)c1ccc(O)c(-c2cc(Cl)cc(Cl)c2)c1 | 4.04 | 3.75 | 4.34 |
| C=CCn1c(Sc2ccc(C#N)c([N+](=O)[O-])c2)nnc1-c1cccc(Cl)c1 | -1.46 | -0.51 | -1.95 |
| Clc1ccc(Nc2nc3ccc(Cl)cc3nc2Nc2ccc(Cl)cc2)cc1 | 7.56 | 6.73 | 7.3 |
| O=C(Nc1ccc(Br)c(C(F)(F)F)c1)c1cccc([N+](=O)[O-])c1 | 3.35 | 2.2 | -0.11 |
| CCCCCCCN1CC[C@@H](CCCc2ccnc3ccc(OCCCCNC(N)=O)cc23)[C@@H](CC)C1 | 2.24 | 4.54 | 2.79 |
| CCCC(C)NC(=O)[C@H]1CNCCN1C(=O)CCCc1ccccc1 (stereo partly drawn) | 8.59 | 7.9 | 3.67 |
| O=C(NCC1CCN(Cc2ccsc2)C1)c1cc(-c2cccc(C(F)(F)F)c2)cs1 (stereo not drawn) | 1.96 | 0.91 | 3.66 |
| Cc1ccc(Oc2ncccc2C(=O)Nc2cccc3cccnc23)c(C)c1 | -2.47 | -0.84 | -1.45 |
| CCCc1nc2c(N3CCCN(C(=O)NC4CCCCC4)CC3)cccc2n1Cc1ccccn1 | -2 | -1.61 | -1.29 |
| CCCSc1nc2c(c(=O)n1CCc1ccccc1)C1(CCCC1)Cc1ccccc1-2 | -1.58 | 1.38 | 0.24 |
| O=C(NC1CCCCCC1)[C@@H]1CCCN1C(=O)c1ccc(O)c(-c2ccc(Cl)c(Cl)c2)c1 | 0.09 | 2.12 | -1.06 |
| CCNc1cc(C(=O)N[C@@H](Cc2ccccc2)[C@H](O)CN[C@H]2CCc3ccccc32)cc(N2CCCC2=O)c1 | 1.96 | 1.74 | 2 |
| O=C(CCc1cccc(O)c1)NCC(NCCCNc1cc(=O)c2ccccc2[nH]1)c1cc(Br)cc(Br)c1 (stereo not drawn) | 8.91 | 5.63 | 6.84 |
